# Measurements from paper PMC7862700, “An all-to-all approach to the identification of sequence-specific readers for epigenetic DNA modifications on cytosine”.
# Legend:
# Assay in all cases: DAPPL (digital affinity profiling via proximity ligation, sequencing); 10 mM Tris-HCl pH 7.5, 50 mM NaCl, 1 mM DTT, 4% glycerol, room temperature, 30 min; GST-TFs on glutathione beads, 16-mer random dsDNA library, 0.1% formaldehyde crosslink after washing; high values mean tight binding
# FLI1 = target: T1, FLI1 (Homo sapiens, UniProt Q01543 1-452); details: protein: recombinant; tags: N-terminal GST; dsDNA, one strand shown
# T1 sequence: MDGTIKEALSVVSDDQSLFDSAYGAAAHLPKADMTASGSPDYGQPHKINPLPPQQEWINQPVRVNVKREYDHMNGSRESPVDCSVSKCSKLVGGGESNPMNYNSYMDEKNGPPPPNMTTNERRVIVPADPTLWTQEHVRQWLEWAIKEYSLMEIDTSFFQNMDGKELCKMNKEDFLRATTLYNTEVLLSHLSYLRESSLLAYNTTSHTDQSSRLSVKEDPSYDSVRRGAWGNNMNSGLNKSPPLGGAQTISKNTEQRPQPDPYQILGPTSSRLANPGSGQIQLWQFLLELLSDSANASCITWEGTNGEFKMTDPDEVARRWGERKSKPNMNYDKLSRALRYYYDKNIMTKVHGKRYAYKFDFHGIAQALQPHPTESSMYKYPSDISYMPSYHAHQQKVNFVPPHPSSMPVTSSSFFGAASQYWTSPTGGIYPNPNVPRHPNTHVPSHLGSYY
# Procedure, shortened: (§1)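 A tag-only sample was pooled with DNA-barcoded human transcription factors that had been expressed in yeast as GST fusions and captured on glutathione beads. The pools were incubated for 30 min at room temperature with 200 nmole of a random double-stranded 16-mer DNA library in Tris/NaCl/DTT/glycerol buffer, then washed, crosslinked with 0.1% formaldehyde, proximity-ligated (BsaI/T4 ligase, 1 h, 37 °C), PCR-amplified and sequenced on an Illumina NextSeq500. Binding signal is each hexamer's read frequency for a factor divided by its frequency for the tag-only sample.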
# ELK1 = target: T2, ELK1 (Homo sapiens, UniProt P19419 1-428); details: protein: recombinant; tags: N-terminal GST; dsDNA, one strand shown
# T2 sequence: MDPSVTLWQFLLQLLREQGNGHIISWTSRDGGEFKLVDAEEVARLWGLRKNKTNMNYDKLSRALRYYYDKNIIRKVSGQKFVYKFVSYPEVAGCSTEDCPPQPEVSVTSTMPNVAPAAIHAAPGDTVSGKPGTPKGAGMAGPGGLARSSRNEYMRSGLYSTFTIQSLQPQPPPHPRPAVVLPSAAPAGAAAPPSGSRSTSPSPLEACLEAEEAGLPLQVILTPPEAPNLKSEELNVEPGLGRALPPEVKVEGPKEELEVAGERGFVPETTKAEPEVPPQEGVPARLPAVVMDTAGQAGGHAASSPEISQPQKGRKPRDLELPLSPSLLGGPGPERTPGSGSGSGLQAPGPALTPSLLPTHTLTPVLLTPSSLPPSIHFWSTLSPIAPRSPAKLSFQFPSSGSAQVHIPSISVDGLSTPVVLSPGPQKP
# Procedure, shortened: as §1
# GABPA = target: T3, GABPA (Homo sapiens, UniProt Q06546 1-454); details: protein: recombinant; tags: N-terminal GST; dsDNA, one strand shown
# T3 sequence: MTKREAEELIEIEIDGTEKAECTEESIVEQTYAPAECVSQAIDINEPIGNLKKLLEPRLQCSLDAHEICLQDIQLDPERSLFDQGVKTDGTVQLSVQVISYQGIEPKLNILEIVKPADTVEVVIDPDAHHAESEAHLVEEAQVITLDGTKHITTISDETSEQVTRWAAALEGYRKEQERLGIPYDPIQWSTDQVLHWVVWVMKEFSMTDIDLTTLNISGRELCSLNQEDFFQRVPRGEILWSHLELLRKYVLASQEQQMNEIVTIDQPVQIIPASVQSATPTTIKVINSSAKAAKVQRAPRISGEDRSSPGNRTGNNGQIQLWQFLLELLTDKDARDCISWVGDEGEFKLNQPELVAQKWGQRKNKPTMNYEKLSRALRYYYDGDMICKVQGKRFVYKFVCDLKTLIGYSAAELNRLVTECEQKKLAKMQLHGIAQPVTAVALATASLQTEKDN
# Procedure, shortened: as §1
# ERG = target: T4, ERG (Homo sapiens, UniProt P11308 1-479); details: protein: recombinant; tags: N-terminal GST; dsDNA, one strand shown
# T4 sequence: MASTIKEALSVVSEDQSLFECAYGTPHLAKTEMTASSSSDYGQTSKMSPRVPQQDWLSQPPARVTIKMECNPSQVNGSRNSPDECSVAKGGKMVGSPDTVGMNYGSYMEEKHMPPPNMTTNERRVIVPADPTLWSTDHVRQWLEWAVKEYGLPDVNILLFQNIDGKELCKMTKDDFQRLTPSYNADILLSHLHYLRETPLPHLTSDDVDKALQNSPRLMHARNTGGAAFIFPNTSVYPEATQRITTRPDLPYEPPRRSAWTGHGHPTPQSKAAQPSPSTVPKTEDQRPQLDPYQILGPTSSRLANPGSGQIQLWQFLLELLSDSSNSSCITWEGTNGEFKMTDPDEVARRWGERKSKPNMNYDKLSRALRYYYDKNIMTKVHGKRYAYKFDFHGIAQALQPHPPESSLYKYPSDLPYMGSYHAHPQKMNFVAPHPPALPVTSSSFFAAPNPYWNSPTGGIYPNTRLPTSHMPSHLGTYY
# Procedure, shortened: as §1
# ELF1 = ELF1 (Homo sapiens, UniProt P32519 1-619); details: protein: recombinant; tags: N-terminal GST; dsDNA, one strand shown
# Procedure, shortened: as §1
# EHF = target: T5, EHF (Homo sapiens, UniProt Q9NZC4 1-300); details: protein: recombinant; tags: N-terminal GST; dsDNA, one strand shown
# T5 sequence: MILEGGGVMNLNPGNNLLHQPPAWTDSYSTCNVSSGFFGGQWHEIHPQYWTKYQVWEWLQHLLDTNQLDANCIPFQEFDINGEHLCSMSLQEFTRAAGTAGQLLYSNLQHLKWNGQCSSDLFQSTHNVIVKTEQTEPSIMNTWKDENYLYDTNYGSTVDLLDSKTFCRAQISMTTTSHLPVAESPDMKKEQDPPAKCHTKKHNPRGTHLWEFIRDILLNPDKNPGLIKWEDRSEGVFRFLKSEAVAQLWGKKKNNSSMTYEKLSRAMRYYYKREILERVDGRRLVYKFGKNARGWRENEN
# Procedure, shortened: as §1
# SPI1 = SPI1 (Homo sapiens, UniProt P17947 1-270); details: protein: recombinant; tags: N-terminal GST; dsDNA, one strand shown
# Procedure, shortened: as §1
# SPIB = SPIB (Homo sapiens, UniProt Q01892 1-262); details: protein: recombinant; tags: N-terminal GST; dsDNA, one strand shown
# Procedure, shortened: as §1
# ELK3 = target: T6, ELK3 (Homo sapiens, UniProt P41970 1-407); details: protein: recombinant; tags: N-terminal GST; dsDNA, one strand shown
# T6 sequence: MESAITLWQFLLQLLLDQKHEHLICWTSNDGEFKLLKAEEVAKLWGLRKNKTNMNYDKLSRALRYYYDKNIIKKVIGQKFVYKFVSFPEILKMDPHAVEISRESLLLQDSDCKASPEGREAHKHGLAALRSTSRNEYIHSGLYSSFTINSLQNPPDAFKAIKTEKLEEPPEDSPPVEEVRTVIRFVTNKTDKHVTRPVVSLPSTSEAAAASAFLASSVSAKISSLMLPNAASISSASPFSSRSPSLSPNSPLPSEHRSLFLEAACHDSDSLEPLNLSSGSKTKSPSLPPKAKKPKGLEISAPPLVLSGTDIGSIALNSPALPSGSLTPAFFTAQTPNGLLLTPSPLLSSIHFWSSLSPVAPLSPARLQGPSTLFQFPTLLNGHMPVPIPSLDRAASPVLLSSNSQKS
# Procedure, shortened: as §1
# FEV = target: T7, FEV (Homo sapiens, UniProt Q99581 1-238); details: protein: recombinant; tags: N-terminal GST; dsDNA, one strand shown
# T7 sequence: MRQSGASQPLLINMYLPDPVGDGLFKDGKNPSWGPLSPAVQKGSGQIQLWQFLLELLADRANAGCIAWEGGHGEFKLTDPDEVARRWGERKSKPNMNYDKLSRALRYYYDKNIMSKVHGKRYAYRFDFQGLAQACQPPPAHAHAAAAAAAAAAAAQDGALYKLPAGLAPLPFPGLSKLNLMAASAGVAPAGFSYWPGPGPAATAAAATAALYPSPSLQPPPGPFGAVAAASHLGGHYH
# Procedure, shortened: as §1
# ETV5 = ETV5 (Homo sapiens, UniProt P41161 1-510); details: protein: recombinant; tags: N-terminal GST; dsDNA, one strand shown
# Procedure, shortened: as §1
# HSF1 = HSF1 (Homo sapiens, UniProt Q00613 1-529); details: protein: recombinant; tags: N-terminal GST; chain copies: 3; dsDNA, one strand shown
# Procedure, shortened: as §1
# ELF4 = ELF4 (Homo sapiens, UniProt Q99607 1-663); details: protein: recombinant; tags: N-terminal GST; dsDNA, one strand shown
# Procedure, shortened: as §1
# ELK4 = target: T8, ELK4 (Homo sapiens, UniProt P28324-2 1-405); details: protein: recombinant; tags: N-terminal GST; dsDNA, one strand shown
# T8 sequence: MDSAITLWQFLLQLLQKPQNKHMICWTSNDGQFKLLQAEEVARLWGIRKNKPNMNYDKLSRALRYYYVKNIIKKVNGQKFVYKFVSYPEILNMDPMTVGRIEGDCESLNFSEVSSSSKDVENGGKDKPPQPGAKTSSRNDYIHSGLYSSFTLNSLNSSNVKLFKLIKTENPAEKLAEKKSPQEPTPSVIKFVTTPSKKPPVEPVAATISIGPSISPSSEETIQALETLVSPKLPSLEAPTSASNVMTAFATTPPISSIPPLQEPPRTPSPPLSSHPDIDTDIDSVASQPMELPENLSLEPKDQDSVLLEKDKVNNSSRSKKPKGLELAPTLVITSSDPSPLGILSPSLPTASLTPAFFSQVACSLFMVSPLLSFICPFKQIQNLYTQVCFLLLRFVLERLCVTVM
# Procedure, shortened: as §1
# ETV2 = target: T9, ETV2 (Homo sapiens, UniProt O00321 1-342); details: protein: recombinant; tags: N-terminal GST; dsDNA, one strand shown
# T9 sequence: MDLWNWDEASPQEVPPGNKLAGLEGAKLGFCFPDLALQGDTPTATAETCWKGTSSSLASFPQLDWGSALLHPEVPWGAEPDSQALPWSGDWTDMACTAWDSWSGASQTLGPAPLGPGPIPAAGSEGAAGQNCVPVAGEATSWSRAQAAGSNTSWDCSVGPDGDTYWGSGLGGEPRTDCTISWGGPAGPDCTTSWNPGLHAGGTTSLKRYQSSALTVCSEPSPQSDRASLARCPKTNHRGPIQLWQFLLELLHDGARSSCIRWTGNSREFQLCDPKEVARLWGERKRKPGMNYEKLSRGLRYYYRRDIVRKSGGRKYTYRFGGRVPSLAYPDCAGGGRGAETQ
# Procedure, shortened: as §1
# ELF3 = target: T10, ELF3 (Homo sapiens, UniProt P78545 1-371); details: protein: recombinant; tags: N-terminal GST; dsDNA, one strand shown
# T10 sequence: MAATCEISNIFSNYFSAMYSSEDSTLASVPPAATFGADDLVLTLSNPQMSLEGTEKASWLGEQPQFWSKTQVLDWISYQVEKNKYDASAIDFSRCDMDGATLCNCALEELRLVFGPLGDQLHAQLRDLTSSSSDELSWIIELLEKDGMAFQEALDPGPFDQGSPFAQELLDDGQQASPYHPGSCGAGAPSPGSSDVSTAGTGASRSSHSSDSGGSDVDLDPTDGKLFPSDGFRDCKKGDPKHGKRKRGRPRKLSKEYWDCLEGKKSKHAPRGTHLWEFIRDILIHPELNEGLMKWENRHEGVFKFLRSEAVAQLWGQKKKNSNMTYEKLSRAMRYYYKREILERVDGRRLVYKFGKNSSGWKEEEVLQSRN
# Procedure, shortened: as §1
# CRX = CRX (Homo sapiens, UniProt O43186 1-299); details: protein: recombinant; tags: N-terminal GST; dsDNA, one strand shown
# Procedure, shortened: as §1
# ETV1 = ETV1 (Homo sapiens, UniProt P50549 1-477); details: protein: recombinant; tags: N-terminal GST; dsDNA, one strand shown
# Procedure, shortened: as §1
# ELF4, sequence (Q99607 whole entry): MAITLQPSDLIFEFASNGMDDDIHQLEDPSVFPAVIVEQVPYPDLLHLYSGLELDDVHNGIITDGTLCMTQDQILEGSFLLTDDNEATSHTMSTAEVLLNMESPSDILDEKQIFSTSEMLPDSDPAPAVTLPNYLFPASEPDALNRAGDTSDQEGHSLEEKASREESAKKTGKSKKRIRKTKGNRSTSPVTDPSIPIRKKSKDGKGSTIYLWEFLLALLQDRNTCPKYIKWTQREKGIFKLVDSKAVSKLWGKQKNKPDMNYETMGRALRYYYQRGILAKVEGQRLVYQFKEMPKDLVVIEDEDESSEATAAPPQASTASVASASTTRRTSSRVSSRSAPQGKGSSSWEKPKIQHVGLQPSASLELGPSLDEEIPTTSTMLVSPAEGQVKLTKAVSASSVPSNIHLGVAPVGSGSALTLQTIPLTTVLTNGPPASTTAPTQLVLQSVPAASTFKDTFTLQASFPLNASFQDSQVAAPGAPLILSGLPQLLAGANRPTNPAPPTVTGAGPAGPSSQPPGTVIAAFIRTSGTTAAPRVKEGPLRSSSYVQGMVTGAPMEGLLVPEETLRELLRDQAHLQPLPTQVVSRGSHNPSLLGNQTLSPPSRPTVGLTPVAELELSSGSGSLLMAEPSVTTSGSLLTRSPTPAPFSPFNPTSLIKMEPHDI
# SPIB, sequence (Q01892 whole entry): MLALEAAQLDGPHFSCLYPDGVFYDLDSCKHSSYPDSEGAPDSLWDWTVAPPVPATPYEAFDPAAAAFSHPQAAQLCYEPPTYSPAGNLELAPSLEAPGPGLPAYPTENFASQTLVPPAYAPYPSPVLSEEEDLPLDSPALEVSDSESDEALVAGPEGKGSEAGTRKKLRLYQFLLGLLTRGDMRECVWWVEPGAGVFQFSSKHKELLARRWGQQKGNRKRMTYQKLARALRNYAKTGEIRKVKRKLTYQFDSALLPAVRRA
# HSF1, sequence (Q00613 whole entry): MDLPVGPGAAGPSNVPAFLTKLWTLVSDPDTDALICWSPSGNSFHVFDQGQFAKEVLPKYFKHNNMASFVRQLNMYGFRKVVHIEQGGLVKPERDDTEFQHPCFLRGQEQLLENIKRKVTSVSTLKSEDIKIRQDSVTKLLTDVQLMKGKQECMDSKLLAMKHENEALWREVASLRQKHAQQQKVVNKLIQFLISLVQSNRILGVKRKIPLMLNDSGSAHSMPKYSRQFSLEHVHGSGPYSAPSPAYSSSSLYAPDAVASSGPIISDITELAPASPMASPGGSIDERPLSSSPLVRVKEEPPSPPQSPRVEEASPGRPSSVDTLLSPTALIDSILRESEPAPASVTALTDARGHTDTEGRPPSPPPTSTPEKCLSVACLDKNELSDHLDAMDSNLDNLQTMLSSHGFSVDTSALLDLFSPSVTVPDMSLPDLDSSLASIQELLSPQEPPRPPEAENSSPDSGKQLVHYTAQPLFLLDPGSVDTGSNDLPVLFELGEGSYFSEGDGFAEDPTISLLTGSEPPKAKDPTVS
# ELF1, sequence (P32519 whole entry): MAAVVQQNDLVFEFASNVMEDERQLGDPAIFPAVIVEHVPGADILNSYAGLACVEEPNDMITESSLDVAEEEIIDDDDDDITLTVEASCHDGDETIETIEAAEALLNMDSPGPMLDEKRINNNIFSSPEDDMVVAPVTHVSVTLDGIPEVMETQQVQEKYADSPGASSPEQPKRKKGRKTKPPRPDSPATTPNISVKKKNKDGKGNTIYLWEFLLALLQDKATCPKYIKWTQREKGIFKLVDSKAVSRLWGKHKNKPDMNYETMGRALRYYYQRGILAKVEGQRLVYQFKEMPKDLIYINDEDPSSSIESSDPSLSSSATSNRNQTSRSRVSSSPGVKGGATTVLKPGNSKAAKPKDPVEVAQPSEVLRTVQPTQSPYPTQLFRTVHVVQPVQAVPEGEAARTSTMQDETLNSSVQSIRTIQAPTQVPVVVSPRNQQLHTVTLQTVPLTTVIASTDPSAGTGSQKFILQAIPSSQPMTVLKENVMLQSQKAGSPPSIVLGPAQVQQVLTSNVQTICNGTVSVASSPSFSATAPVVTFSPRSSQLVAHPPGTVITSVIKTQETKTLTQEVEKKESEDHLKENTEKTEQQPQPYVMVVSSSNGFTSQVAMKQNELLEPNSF
# ETV5, sequence (P41161 whole entry): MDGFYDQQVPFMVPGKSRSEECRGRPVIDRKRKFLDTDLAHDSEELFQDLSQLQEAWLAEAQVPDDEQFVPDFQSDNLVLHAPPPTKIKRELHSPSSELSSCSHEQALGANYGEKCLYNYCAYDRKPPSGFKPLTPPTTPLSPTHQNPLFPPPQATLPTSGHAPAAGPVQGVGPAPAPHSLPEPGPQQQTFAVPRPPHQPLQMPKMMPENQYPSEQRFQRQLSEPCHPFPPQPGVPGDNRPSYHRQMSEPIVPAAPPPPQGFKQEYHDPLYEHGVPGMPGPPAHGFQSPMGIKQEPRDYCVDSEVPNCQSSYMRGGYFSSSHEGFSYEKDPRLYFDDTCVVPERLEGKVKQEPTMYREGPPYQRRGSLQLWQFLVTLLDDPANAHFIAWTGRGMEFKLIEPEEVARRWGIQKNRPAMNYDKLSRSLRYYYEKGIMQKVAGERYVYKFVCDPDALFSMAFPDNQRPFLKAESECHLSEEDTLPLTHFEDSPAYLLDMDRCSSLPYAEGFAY
# CRX, sequence (O43186 whole entry): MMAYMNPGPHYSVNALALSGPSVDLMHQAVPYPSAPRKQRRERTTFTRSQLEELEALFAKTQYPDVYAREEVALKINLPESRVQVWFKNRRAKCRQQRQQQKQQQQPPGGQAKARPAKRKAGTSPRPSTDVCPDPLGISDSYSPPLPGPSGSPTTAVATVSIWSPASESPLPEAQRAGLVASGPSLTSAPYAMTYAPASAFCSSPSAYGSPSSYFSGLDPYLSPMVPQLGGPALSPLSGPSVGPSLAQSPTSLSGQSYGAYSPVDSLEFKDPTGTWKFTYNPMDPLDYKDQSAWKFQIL
# ETV1, sequence (P50549 whole entry): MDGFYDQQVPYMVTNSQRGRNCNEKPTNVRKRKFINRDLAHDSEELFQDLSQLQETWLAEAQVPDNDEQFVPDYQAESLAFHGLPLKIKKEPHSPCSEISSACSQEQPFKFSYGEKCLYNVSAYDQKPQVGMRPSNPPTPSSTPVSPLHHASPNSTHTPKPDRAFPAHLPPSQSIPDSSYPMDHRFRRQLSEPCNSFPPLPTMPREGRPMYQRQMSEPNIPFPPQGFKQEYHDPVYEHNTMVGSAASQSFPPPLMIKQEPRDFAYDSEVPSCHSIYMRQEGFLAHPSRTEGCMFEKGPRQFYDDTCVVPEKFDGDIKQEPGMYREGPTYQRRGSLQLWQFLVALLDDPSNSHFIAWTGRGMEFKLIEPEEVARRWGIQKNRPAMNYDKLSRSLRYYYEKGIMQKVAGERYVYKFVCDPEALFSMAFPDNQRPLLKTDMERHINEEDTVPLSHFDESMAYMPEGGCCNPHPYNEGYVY
sequence,measurement,setting,value
CTAGTA,binding signal,FLI1,"1.08 fold enrichment (6-mer frequency, TF over GST control)"
same,binding signal,ELK1,"1.03 fold enrichment (6-mer frequency, TF over GST control)"
same,binding signal,GABPA,"1.08 fold enrichment (6-mer frequency, TF over GST control)"
same,binding signal,ERG,"1.06 fold enrichment (6-mer frequency, TF over GST control)"
same,binding signal,ELF1,"1.15 fold enrichment (6-mer frequency, TF over GST control)"
same,binding signal,EHF,"1.08 fold enrichment (6-mer frequency, TF over GST control)"
same,binding signal,SPI1,"1.13 fold enrichment (6-mer frequency, TF over GST control)"
same,binding signal,SPIB,"1.1 fold enrichment (6-mer frequency, TF over GST control)"
same,binding signal,ELK3,"1.17 fold enrichment (6-mer frequency, TF over GST control)"
same,binding signal,FEV,"1.04 fold enrichment (6-mer frequency, TF over GST control)"
same,binding signal,ETV5,"1.08 fold enrichment (6-mer frequency, TF over GST control)"
same,binding signal,HSF1,"1.86 fold enrichment (6-mer frequency, TF over GST control)"
same,binding signal,ELF4,"1.07 fold enrichment (6-mer frequency, TF over GST control)"
same,binding signal,ELK4,"1.09 fold enrichment (6-mer frequency, TF over GST control)"
same,binding signal,ETV2,"1.1 fold enrichment (6-mer frequency, TF over GST control)"
same,binding signal,ELF3,"1.18 fold enrichment (6-mer frequency, TF over GST control)"
same,binding signal,CRX,"1.38 fold enrichment (6-mer frequency, TF over GST control)"
same,binding signal,ETV1,"1.04 fold enrichment (6-mer frequency, TF over GST control)"
